“And” between values parts separate entries of the source, which are not always exact repeats. Identical values can stand only once. Records with an inconclusive call do not appear. The source made the active and inactive calls. Rule for the calls, unless noted: active = hit-call score of the fitted dose curve at least 0.9, where 1 is the maximum; inconclusive = response in the unintended direction; inactive = score below 0.9.
Columns and labels:
[1] = ATG_NF_kB_CIS: Attagene CIS-FACTORIAL HepG2 Assay for human Nuclear Factor Kappa B (NF-kB) (AID 2282991; active = hit-call score of the fitted dose curve at least 0.9, where 1 is the maximum; inactive = score below 0.9); details: HepG2 Attagene cis-factorial NF-kB reporter mRNA; actives raise or lower the signal
Procedure, shortened: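 DMSO served as negative control and baseline for bidirectional curve fitting. Transiently transfected HepG2 cells were dosed for 24 h, then reporter transcripts were measured by RT-PCR with capillary electrophoresis detection.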

[2] = ATG_NRF2_ARE_CIS: Attagene CIS-FACTORIAL HepG2 Assay for human Nuclear Factor Erythroid 2 Related Factor 2 (NFR2) response to Antioxidant Response Elements (ARE) (AID 2282992; active = hit-call score of the fitted dose curve at least 0.9, where 1 is the maximum; inactive = score below 0.9;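 for AC50: reporter mRNA level measured by RT-PCR and capillary electrophoresis fluorescence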); details: HepG2 Attagene ARE/NRF2 reporter, transcription factor activity; actives raise or lower the signal
Procedure, shortened: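 Readout: reporter mRNA quantified by RT-PCR plus FAM-labelled primer extension, HpaI digestion and capillary electrophoresis, 24 h after dosing transfected HepG2 cells. Gain or loss of signal is fitted bidirectionally against DMSO baseline.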

[3] = ATG_Oct_MLP_CIS: Attagene CIS-FACTORIAL HepG2 Assay for human Octamer-Binding Transcription Factor (Oct) (AID 2282993; active = hit-call score of the fitted dose curve at least 0.9, where 1 is the maximum; inactive = score below 0.9); details: HepG2 Attagene cis-factorial Oct reporter, mRNA; actives raise or lower the signal
Procedure, shortened: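 Transient MRTU transfection of HepG2 → 24 h compound treatment → RNA isolation, reverse transcription, PCR → 6-FAM primer extension, HpaI digest → capillary electrophoresis. Activity fitted both directions against DMSO.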

[4] = biological target: Cellular tumor antigen p53 (Homo sapiens) (UniProt P04637); experiment: ATG_p53_CIS: Attagene CIS-FACTORIAL HepG2 Assay for human p53 Transcription Factor (AID 2282994; active = hit-call score of the fitted dose curve at least 0.9, where 1 is the maximum; inactive = score below 0.9); details: HepG2 p53 cis-element reporter, Attagene mRNA; actives raise or lower the signal
Sequence of Cellular tumor antigen p53 (Homo sapiens) (P04637 whole entry, looked up): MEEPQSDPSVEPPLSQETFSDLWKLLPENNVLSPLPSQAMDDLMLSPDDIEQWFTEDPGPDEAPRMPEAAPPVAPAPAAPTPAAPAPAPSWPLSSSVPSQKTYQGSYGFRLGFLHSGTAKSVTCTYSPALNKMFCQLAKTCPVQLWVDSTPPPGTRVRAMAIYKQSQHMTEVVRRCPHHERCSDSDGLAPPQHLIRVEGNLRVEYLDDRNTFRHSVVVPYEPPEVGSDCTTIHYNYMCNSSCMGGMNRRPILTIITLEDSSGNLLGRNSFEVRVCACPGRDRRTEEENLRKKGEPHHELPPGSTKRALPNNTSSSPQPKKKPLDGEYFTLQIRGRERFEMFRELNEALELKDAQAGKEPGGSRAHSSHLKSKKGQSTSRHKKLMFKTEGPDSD
Procedure, shortened: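 Read-out: reporter mRNA by RT-PCR plus capillary electrophoresis with fluorescence detection. Human HepG2 liver cells carried transfected multi-reporter cis-element constructs, dosed 24 h. Gain or loss of signal fitted bidirectionally against DMSO control.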

[5] = BSK_3C_TissueFactor: BioMAP Diversity Plus: 3C Assay for Tissue Factor Biomarker Activity (AID 2282997; active = hit-call score of the fitted dose curve at least 0.9, where 1 is the maximum; inactive = score below 0.9); details: BioMAP 3C HUVEC, tissue factor biomarker readout; actives raise or lower the signal
Procedure, shortened: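 Tissue factor on primary human umbilical vein endothelium was read by ELISA 24 h after dosing, gain or loss relative to DMSO. Cytotoxicity ran alongside via SRB (0.1%, TCA-fixed, 560 nm).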

[6] = BSK_3C_uPAR: BioMAP Diversity Plus: 3C Assay for Urokinase-type plasminogen activator receptor (uPAR) Biomarker Activity (AID 2282998; active = hit-call score of the fitted dose curve at least 0.9, where 1 is the maximum; inactive = score below 0.9); details: BioMAP 3C HUVEC, uPAR biomarker ELISA; actives raise or lower the signal
Procedure, shortened: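 ELISA readout of uPAR on human vascular endothelium (umbilical vein primary cells), taken 24 h after chemical dosing. Increases and decreases are both fitted relative to DMSO vehicle.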

[7] = BSK_3C_VCAM1: BioMAP Diversity Plus: 3C Assay for Vascular cell adhesion molecule 1 (VCAM1) Biomarker Activity (AID 2282999; active = hit-call score of the fitted dose curve at least 0.9, where 1 is the maximum; inactive = score below 0.9); details: BioMAP 3C HUVEC, VCAM1 ELISA, cytokine-stimulated; actives raise or lower the signal
Procedure, shortened: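 Vascular primary endothelium (human umbilical vein) was exposed to chemicals and assayed 24 h later. VCAM-1 levels came from ELISA, with DMSO serving as baseline for bidirectional fitting.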

[8] = BSK_4H_Eotaxin3: BioMAP Diversity Plus: 4H Assay for Eotaxin 3 Biomarker Activity (AID 2283000; active = hit-call score of the fitted dose curve at least 0.9, where 1 is the maximum; inactive = score below 0.9); details: primary human endothelial cells (HUVEC); actives raise or lower the signal
Procedure, shortened: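 Human umbilical vein endothelial cells (BSK_4H system) dosed with test chemical; Eotaxin-3 (CCL26) measured by ELISA 24 h after dosing. Bidirectional curve fitting relative to DMSO negative control as baseline.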

[9] = biological target: human Peroxisome Proliferator-activated Receptor delta (PPARd), PPARD (gene 5467) (UniProt Q03181); experiment: ATG_PPARd_TRANS: Attagene TRANS-FACTORIAL HepG2 Assay for human Peroxisome Proliferator-activated Receptor delta (PPARd) (AID 2283002)
Sequence of human Peroxisome Proliferator-activated Receptor delta (PPARd), PPARD (gene 5467) (Q03181 whole entry, looked up, the tested form may be a part): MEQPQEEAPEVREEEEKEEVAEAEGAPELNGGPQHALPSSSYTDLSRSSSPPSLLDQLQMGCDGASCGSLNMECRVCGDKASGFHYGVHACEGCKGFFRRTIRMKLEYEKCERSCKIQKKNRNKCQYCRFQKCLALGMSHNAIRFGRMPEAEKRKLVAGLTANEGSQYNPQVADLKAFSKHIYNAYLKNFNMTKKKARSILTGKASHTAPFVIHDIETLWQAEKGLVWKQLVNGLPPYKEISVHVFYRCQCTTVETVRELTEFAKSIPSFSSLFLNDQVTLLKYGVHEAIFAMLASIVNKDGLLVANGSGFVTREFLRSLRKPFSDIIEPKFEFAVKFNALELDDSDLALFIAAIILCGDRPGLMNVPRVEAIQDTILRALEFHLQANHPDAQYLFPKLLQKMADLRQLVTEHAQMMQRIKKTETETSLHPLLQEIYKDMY
Procedure, shortened: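 HepG2 cells transiently transfected with multiplexed GAL4-UAS reporter units and exogenous chimeric NR-Gal4 proteins; 24 h compound exposure. Reporter mRNA measured by RT-PCR, 6-FAM labelling, HpaI digestion and capillary electrophoresis; gain of signal versus DMSO.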

[10] = read-out: Intercellular Adhesion Molecule 1 (ICAM1), ICAM1 (gene 3383); experiment: BSK_3C_ICAM1: BioMAP Diversity Plus: 3C Assay for Intercellular Adhesion Molecule 1 (ICAM1) Biomarker Activity (AID 2283003; active = hit-call score of the fitted dose curve at least 0.9, where 1 is the maximum; inactive = score below 0.9); details: primary human endothelial cells (HUVEC); actives raise or lower the signal
Procedure, shortened: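 Chemicals are dosed onto primary human umbilical vein endothelium (3C system). After 24 h, ICAM-1 is measured by ELISA, and responses are fitted bidirectionally relative to DMSO.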

[11] = BSK_3C_Proliferation: Cell Proliferation Assessment in the BioMAP Diversity Plus: 3C Assay (AID 2283006; active = hit-call score of the fitted dose curve at least 0.9, where 1 is the maximum; inactive = score below 0.9;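 for AC50: potency may reflect either rise or fall in cell number versus DMSO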); details: primary human endothelial cells (HUVEC)
Procedure, shortened: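 Cells (human umbilical vein endothelial, sub-confluent) receive test chemical; after 48 h they are fixed in 10% trichloroacetic acid, stained with 0.1% SRB and read at 560 nm. Activity is referenced to DMSO, fitting increases and decreases.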

[12] = biological target: Peroxisome proliferator-activated receptor gamma (Homo sapiens) (UniProt P37231); experiment: ATG_PPARg_TRANS: Attagene TRANS-FACTORIAL HepG2 Assay for human Peroxisome Proliferator-activated Receptor-gamma (PPARg) (AID 2283007)
Sequence of Peroxisome proliferator-activated receptor gamma (Homo sapiens) (P37231 whole entry, looked up, the tested form may be a part): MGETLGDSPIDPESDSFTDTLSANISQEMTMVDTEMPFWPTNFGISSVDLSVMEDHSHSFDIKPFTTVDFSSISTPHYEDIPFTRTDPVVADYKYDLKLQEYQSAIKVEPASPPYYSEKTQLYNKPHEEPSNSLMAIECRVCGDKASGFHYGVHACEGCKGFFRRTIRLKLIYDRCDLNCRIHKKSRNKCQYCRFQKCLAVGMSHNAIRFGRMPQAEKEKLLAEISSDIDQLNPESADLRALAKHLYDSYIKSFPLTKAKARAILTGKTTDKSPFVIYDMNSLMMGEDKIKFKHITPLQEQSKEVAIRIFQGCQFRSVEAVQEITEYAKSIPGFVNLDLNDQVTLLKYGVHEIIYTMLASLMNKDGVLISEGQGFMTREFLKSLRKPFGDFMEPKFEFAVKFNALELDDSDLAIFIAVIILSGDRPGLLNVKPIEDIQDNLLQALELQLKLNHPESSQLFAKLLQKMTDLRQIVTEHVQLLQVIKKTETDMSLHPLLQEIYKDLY
Procedure, shortened: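 Chimeric NR-Gal4 transactivation is measured in transiently transfected HepG2 cells by reporter mRNA induction at 24 h. Detection uses RT-PCR with fluorescent labelling and capillary electrophoresis; DMSO defines baseline.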

[13] = biological target: Nuclear receptor subfamily 1 group I member 2 (Homo sapiens) (UniProt O75469); experiment: ATG_PXR_TRANS: Attagene TRANS-FACTORIAL HepG2 Assay for human Pregnane X Receptor (PXR) (AID 2283008)
Sequence of Nuclear receptor subfamily 1 group I member 2 (Homo sapiens) (O75469 whole entry, looked up, the tested form may be a part): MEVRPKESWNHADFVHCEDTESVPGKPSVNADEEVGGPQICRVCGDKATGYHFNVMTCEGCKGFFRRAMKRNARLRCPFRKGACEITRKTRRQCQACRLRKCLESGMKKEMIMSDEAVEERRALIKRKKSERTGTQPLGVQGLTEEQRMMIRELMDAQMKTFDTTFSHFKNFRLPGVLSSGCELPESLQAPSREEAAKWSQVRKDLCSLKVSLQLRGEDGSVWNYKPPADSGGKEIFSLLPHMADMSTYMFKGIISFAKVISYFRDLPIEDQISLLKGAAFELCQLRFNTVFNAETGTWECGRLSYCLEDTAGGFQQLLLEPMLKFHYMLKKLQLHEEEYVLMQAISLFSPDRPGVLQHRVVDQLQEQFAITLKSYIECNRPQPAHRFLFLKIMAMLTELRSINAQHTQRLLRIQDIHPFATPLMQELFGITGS
Procedure, shortened: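 Trans-factorial format: exogenous NR-Gal4 fusion activity, not endogenous factor, in transfected human HepG2 liver cells. After 24 h dosing, RNA isolated, reverse-transcribed, amplified and resolved by capillary electrophoresis; induction scored versus DMSO.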

[14] = biological target: human Peroxisome Proliferator-activated Receptor alpha (PPARa), PPARA (gene 5465) (UniProt Q07869); experiment: ATG_PPARa_TRANS: Attagene TRANS-FACTORIAL HepG2 Assay for human Peroxisome Proliferator-activated Receptor alpha (PPARa) (AID 2283001);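 for AC50: potency for gain of reporter signal over DMSO so agonist or activator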
Sequence of human Peroxisome Proliferator-activated Receptor alpha (PPARa), PPARA (gene 5465) (Q07869 whole entry, looked up): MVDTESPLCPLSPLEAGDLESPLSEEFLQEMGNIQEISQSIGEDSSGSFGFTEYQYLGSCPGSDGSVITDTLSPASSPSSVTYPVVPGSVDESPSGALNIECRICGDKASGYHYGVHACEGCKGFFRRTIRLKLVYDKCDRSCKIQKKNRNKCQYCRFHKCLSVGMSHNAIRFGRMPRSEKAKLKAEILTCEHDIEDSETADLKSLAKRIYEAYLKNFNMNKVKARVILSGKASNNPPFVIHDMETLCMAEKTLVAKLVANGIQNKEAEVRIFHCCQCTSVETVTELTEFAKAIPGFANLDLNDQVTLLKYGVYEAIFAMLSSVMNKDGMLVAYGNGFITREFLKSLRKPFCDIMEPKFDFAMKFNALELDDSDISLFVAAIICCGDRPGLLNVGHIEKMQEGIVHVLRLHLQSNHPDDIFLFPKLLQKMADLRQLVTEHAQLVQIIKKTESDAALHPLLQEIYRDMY
Procedure, shortened: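 Cells (HepG2) are transfected with multiple reporter transcription units, exposed to chemical for 24 h, then total RNA is reverse-transcribed and amplified. Labelled products are quantified by capillary electrophoresis; induction is referenced to DMSO.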

[15] = biological target: Retinoic acid receptor alpha (Homo sapiens) (UniProt P10276); experiment: ATG_RARa_TRANS: Attagene TRANS-FACTORIAL HepG2 Assay for human Retinoic Acid Receptor alpha (RARa) (AID 2283005)
Sequence of Retinoic acid receptor alpha (Homo sapiens) (P10276 whole entry, looked up, the tested form may be a part): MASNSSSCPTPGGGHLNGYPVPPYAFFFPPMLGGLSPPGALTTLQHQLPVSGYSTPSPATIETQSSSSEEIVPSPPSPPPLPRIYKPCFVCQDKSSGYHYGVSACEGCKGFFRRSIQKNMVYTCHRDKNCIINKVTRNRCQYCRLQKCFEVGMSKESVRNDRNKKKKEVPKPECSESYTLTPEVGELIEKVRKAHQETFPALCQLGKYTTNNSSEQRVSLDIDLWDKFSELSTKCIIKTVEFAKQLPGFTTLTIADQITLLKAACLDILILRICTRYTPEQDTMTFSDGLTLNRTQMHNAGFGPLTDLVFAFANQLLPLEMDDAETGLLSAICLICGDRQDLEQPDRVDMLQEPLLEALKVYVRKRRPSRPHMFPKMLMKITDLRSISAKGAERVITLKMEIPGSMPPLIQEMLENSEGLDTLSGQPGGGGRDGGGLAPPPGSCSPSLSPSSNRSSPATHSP
Procedure, shortened: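 HepG2 cells transiently transfected with multiple reporter units expressing chimeric RARα-GAL4 fusion, with GAL4-UAS-driven reporters. After 24 h compound exposure, reporter mRNA induction quantified by RT-PCR and capillary electrophoresis with fluorescent labeling; gain-of-signal fitted relative to DMSO control.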

[16] = biological target: human RAR-related Orphan Receptor beta (RORb), RORB (gene 6096) (UniProt Q92753); experiment: ATG_RORb_TRANS: Attagene TRANS-FACTORIAL HepG2 Assay for human RAR-related Orphan Receptor beta (RORb) (AID 2283010)
Sequence of human RAR-related Orphan Receptor beta (RORb), RORB (gene 6096) (Q92753 whole entry, looked up, the tested form may be a part): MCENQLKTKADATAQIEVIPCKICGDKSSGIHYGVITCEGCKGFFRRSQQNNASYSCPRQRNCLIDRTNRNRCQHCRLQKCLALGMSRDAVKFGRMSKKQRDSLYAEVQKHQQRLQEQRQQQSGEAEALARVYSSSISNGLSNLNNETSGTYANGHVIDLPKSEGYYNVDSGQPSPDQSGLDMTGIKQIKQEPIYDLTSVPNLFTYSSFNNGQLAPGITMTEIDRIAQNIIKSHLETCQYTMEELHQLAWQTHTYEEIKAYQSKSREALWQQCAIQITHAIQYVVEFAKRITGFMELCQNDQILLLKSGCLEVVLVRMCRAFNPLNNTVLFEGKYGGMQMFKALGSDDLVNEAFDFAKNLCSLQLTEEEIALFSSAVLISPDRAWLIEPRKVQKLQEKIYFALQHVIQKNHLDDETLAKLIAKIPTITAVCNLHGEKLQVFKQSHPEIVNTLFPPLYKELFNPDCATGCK
Procedure, shortened: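 Transfect HepG2 with multiple GAL4-UAS reporter transcription units; dose chemicals for 24 h; isolate RNA, reverse-transcribe and PCR-amplify reporter sequences; label, digest and resolve fragments by capillary electrophoresis; fit increases relative to DMSO.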

[17] = biological target: human Retinoic Acid Receptor gamma (RARg), RARG (gene 5916) (UniProt P13631); experiment: ATG_RARg_TRANS: Attagene TRANS-FACTORIAL HepG2 Assay for human Retinoic Acid Receptor gamma (RARg) (AID 2283009)
Sequence of human Retinoic Acid Receptor gamma (RARg), RARG (gene 5916) (P13631 whole entry, looked up, the tested form may be a part): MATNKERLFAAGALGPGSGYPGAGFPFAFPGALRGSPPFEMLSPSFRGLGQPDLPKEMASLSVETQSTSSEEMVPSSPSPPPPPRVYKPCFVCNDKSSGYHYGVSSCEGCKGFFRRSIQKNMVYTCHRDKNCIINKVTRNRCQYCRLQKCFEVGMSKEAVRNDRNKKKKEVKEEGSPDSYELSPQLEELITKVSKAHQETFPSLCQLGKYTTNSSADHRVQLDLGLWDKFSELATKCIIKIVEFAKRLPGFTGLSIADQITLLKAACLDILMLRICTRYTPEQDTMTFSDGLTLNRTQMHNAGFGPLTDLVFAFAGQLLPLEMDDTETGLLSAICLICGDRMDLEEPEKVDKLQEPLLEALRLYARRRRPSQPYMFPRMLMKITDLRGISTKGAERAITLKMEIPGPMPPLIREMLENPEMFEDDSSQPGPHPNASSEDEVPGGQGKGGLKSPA
Procedure, shortened: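 TRANS format measured activity of exogenous NR-GAL4 fusion (RARg) in transfected HepG2 liver cells after 24 h dosing. Induced reporter RNA was detected by RT-PCR/capillary electrophoresis fluorescence, analysed in the positive direction against DMSO.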

[18] = biological target: human RAR-related Orphan Receptor gamma (RORg), RORC (gene 6097) (UniProt P51449); experiment: ATG_RORg_TRANS: Attagene TRANS-FACTORIAL HepG2 Assay for human RAR-related Orphan Receptor gamma (RORg) (AID 2283011)
Sequence of human RAR-related Orphan Receptor gamma (RORg), RORC (gene 6097) (P51449 whole entry, looked up, the tested form may be a part): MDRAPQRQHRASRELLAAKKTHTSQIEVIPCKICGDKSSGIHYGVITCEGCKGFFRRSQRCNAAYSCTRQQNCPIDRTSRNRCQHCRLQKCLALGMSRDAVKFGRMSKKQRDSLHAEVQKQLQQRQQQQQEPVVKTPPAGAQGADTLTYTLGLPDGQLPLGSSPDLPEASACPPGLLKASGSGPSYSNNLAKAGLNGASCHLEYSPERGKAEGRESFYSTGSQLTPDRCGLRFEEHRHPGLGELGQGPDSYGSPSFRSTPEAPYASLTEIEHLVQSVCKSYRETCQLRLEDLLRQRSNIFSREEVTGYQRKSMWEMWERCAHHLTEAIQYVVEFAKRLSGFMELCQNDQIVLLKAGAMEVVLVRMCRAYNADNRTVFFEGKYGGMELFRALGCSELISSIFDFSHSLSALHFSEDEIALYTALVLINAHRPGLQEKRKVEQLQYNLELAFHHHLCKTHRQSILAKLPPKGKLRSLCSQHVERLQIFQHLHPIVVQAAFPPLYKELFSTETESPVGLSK
Procedure, shortened: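 Reporter transcripts from a transfected RORg-GAL4 chimera in HepG2 cells were quantified 24 h after dosing by RT-PCR, 6-FAM labelling, HpaI digestion and capillary electrophoresis; increases over DMSO baseline were fitted.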

[19] = biological target: human Retinoic Acid Receptor beta (RARb), RARB (gene 5915) (UniProt P10826); experiment: ATG_RARb_TRANS: Attagene TRANS-FACTORIAL HepG2 Assay for human Retinoic Acid Receptor beta (AID 2283004)
Sequence of human Retinoic Acid Receptor beta (RARb), RARB (gene 5915) (P10826 whole entry, looked up, the tested form may be a part): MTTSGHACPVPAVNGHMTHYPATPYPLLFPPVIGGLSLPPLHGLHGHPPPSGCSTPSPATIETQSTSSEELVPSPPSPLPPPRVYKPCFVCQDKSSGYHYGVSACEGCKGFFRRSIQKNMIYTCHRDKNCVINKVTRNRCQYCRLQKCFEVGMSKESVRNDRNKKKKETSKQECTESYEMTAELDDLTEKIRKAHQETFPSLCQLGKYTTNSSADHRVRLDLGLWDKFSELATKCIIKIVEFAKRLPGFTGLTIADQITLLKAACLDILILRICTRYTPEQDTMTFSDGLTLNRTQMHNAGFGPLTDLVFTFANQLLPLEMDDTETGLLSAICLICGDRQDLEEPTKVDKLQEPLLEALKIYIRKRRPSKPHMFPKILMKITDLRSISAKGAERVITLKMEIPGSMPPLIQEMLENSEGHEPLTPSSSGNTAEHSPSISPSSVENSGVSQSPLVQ
Procedure, shortened: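 Induction of reporter mRNA from a chimeric RARb-Gal4 construct was measured by RT-PCR, FAM labelling, HpaI digestion and capillary electrophoresis. Measurements followed 24 h compound treatment of transiently transfected human HepG2 liver cells, with DMSO as baseline.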

Measured: AC50

CCOC(=O)C(C#N)=C(c1ccccc1)c1ccccc1
active: [2] 27.6 µM | [11] 20 µM and 8.88 µM | [12] 7.45 µM | [13] 1.24 µM
not listed: [14] | [15] | [16] | [17] | [18] | [19]
inactive: all other assays above

C[Si](C)(C)O[Si](C)(C)C
inactive: [1] | [2] | [3] | [4] | [14] | [9] | [15] | [16]

CCCCCCCCCCCCS(=O)(=O)Cl
active: [12] 25 µM
inactive: [1] | [2] | [3] | [4] | [14] | [9] | [15] | [17] | [16]

CC(=O)OCCCc1ccccc1
inactive: [1] | [2] | [3] | [4] | [15] | [13] | [17] | [18]

CC(C=O)Cc1ccc(C(C)(C)C)cc1 (stereo not drawn)
inactive: [3] | [4] | [9]
active: [2] 26.4 µM | [5] 31.1 µM | [6] 32.9 µM | [7] 36.4 µM | [8] 36 µM | [14] 40.7 µM | [10] 31.1 µM | [11] 30.9 µM | [12] 79.1 µM | [13] 23.1 µM

CCCCCCC(O)CCCCCCCCCCC(=O)O (stereo not drawn)
active: [2] 27.3 µM | [14] 5.01 µM | [9] 12.1 µM | [12] 14.2 µM
inactive: [3] | [19] | [15] | [13] | [17] | [18]

CC=CC=CCOC(=O)C(C)C
active: [2] 27.1 µM | [12] 11.1 µM
inactive: [3] | [4] | [14] | [13] | [18]

c1ccc(CN(Cc2ccccc2)Cc2ccccc2)cc1
active: [2] 100 µM
inactive: [1] | [3] | [12] | [13] | [17]

CCC1CCCCC1
inactive: [1] | [2] | [14] | [19] | [15] | [12] | [13] | [17] | [16]

C/C=C(\C)C(=O)OCCc1ccccc1
inactive: [1] | [2] | [3] | [4] | [14] | [9] | [15] | [12] | [18]
active: [13] 25.1 µM

CC[N+](C)(CC)CC
inactive: [2] | [3] | [4] | [14] | [15] | [12] | [13] | [17]

CN(c1nccc(=O)[nH]1)C1CCN(c2nc3ccccc3n2Cc2ccc(F)cc2)CC1
active: [6] 1.84 µM
not listed: [1] | [3] | [4] | [9] | [14] | [16]
inactive: all other assays above

O=C(c1ccccc1)C(O)c1ccccc1 (stereo not drawn)
inactive: [1] | [2] | [9] | [15] | [12] | [13] | [16] | [18]

CC1=CC[C@@]23C[C@@H]1C(C)(C)[C@@H]2CC[C@H]3C
active: [2] 100 µM
inactive: [1] | [3] | [4] | [12] | [13] | [16] | [18]

COc1ccc(CCC(C)=O)cc1
inactive: [1] | [2] | [3] | [4] | [14] | [12] | [13]
